# From PubChem BioAssay
# G9a inh: qHTS Assay for Inhibitors of Histone Lysine Methyltransferase G9a; G9a H3K9 monomethylation, AlphaScreen, 2 h; Potency, µM (series often up to 102 µM), for the others: at the top dose activity, negative = inhibition, hits mostly inhibitors; actives 8.8% (n = 350,000); further: on the % scale 0 is the no-effect control and ±100 the full control effect; nearly all actives have a fitted effect of over 75% in size
#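 Enzyme 20 nM + cpd, 15 min RT; add b-H3K9 pep 500 nM / SAM 20 uM; 2 h RT; anti-H3K9me1 Ab 0.5 ug/mL + SA donor / anti-rabbit acceptor beads 20 ug/mL each, 10 min; AlphaScreen read.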
# BAZ2B inh: qHTS Assay for Inhibitors of BAZ2B | Potency, µM (doses to about 114 µM), without a hit: at the top dose activity change, negative = inhibition, most hits filed as inhibitors | Bromodomain adjacent to zinc finger domain protein 2B (Homo sapiens), Q9UIF8 | AlphaScreen BAZ2B-H3K14Ac peptide displacement | actives 4.4% (n = 360,000); further: on the % scale 0 is the no-effect control and ±100 the full control effect; nearly all actives have a fitted effect of over 60% in size
#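 Protein-peptide AlphaScreen: BAZ2B 50 nM, b-H3K14Ac 50 nM, 1x PBS pH 7.4 + 0.01% Tween-20. Preincubation 30 min RT; cpd 30 min RT (top 110 uM); beads 20 min RT, light-protected.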
# GLS inhibitor: qHTS for Inhibitors of Glutaminase (GLS); Glutaminase kidney isoform, mitochondrial (Homo sapiens), O94925; actives 0.21% (n = 410,000); Potency, µM (highest dose often 45.5 µM), without a hit: at the top dose activity change, negative = inhibition, usual class: inhibitors; GLS enzymatic activity, qHTS titration; AID 624170, 2012; further: on the % scale 0 is the no-effect control and ±100 the full control effect
#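 Enzyme dispensed in phosphate buffer (45 mM, pH 8.2, 0.02% Tween-20), compounds pinned in, then 1 mM L-glutamine solution and the glutamate oxidase–HRP–Amplex Red mix added; fluorescence read immediately and again after 30 min at room temperature.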
# JMJD2A Tudor inh: qHTS Assay for Inhibitors of JMJD2A-Tudor Domain. Lysine-specific demethylase 4A (Homo sapiens), O75164. AlphaScreen JMJD2A-Tudor / H3K4me3 peptide binding. Potency, µM (doses to about 114 µM), without a hit: at the highest dose activity change, negative = inhibition, actives largely listed as inhibitors. actives 4.4% (n = 390,000); further: on the % scale 0 is the no-effect control and ±100 the full control effect; nearly all actives have a fitted effect of over 50% in size
# Target sequence (O75164 whole entry, looked up, the tested form may be a part): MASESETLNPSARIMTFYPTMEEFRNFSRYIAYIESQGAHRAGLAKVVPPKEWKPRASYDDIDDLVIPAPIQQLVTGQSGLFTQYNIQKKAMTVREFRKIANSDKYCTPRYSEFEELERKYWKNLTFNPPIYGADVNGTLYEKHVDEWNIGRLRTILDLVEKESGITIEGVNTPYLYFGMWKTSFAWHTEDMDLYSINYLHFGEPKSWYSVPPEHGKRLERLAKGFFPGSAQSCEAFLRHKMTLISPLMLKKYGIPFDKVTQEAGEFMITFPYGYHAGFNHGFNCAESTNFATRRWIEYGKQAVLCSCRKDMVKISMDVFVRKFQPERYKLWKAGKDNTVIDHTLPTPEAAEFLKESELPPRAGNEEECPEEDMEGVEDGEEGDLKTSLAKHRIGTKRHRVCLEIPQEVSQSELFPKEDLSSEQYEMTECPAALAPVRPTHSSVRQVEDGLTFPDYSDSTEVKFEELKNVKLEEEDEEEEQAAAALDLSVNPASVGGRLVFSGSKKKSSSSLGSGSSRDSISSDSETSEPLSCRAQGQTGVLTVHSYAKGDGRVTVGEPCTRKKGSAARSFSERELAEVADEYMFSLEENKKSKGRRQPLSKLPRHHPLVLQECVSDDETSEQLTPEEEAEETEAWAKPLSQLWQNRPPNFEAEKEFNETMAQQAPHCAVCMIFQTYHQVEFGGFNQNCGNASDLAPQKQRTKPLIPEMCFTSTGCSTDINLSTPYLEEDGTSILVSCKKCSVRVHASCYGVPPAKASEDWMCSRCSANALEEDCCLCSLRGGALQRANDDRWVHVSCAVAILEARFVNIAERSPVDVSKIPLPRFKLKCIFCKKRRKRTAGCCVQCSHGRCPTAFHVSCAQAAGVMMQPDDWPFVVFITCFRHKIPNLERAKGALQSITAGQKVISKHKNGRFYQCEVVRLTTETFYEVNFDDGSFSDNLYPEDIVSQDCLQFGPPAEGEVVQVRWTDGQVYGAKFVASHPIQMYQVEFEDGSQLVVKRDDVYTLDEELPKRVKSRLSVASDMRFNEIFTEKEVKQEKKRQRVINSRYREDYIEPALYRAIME
# HP1b binding inh: HTS for Inhibitors of HP1-beta Chromodomain Interactions with Methylated Histone Tails; Chromobox protein homolog 1 (Homo sapiens), P83916; AlphaScreen HP1-beta / biotin-H3K9me3 peptide binding; Potency, µM (doses to about 114 µM), for inactives: at the highest dose activity change, negative = inhibition, actives largely listed as inhibitors; actives 0.56% (n = 390,000); further: nearly all actives have a fitted effect of over 70% in size
#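 AlphaScreen: HP1-beta (50 nM) preformed 30 min with biotin-H3(1-18)K9me3 peptide (50 nM) in PBS pH 7.4, 0.01% Tween-20. Compound added for 30 min at RT, then streptavidin donor/nickel chelate acceptor beads (10 ug/mL) for 30 min.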
# * hit, by the source's call; ? = inconclusive; nt = no result given; [ ] = another dose, or the depositor's remark. Sampled rows, rich in hits. Any-hit rate of the full collection: about 10%. The call rests on the fitted dose curve; in most records, active means well fitted curve in the direction sought with a large enough effect; inconclusive means small, poorly fitted or top-dose-only effect, or another doubt; inactive means no such curve, though single readings can be large; an effect the other way counts as inactive or inconclusive. Potency means the concentration at half of the fitted maximal effect.
SMILES,G9a inh,BAZ2B inh,GLS inhibitor,JMJD2A Tudor inh,HP1b binding inh
Cc1cc(C)nc(SCC(=O)Oc2ccc3oc(=O)cc(C)c3c2)n1,50µM*,-10%,10%,-14%[11.4 µM],-15%
Nc1ccc(-c2ccc(N)c([N+](=O)[O-])c2)cc1[N+](=O)[O-],71µM*,-3%,2%,-25%,-2%
Clc1cccc(NCc2nnc(SCc3ccccc3)o2)c1,57%[59 µM],73%,0%,37%,98%
COc1cccc(C2=Nc3cccc4cccc(c34)N2)c1,16µM*,40µM*,11µM*,50µM*,?
Cc1sc2nc(C(C)Nc3ccccc3N3CCOCC3)[nH]c(=O)c2c1C (stereo not given),-29%,?,11%,-6%,-3%
CCc1ccc(Nc2n[n+](-c3ccccc3)c(-c3c(Cl)cccc3Cl)s2)cc1,14µM*,8.9µM*,11%,16µM*,-5%
CCCCOC(=O)c1c(C)oc2ccc(NS(=O)(=O)c3ccc(F)cc3C)cc12,19%[59 µM],9%,-10%,-2%,40%
COc1ccc(-c2nnn(CC(=O)N(CC(=O)NC3CCCC3)Cc3ccco3)n2)cc1OC,18%[12.7 µM],-29%,-10%,-8%,13%
Cn1cnnc1SCC(=O)c1ccc(OC(F)F)cc1,?,1%,15%,32µM*,17%
CCS(=O)(=O)c1ccc(O)c(NC(=O)COc2ccc(Br)cc2)c1,13%,-21%,2%,-9%,38%
O=C(C1CCC(=O)N(C2CC2)C1)N1CCC(Oc2cccc(F)c2)CC1 (stereo not given),1%,2%,9%,-9%,15%
COCCCN1C(=O)C(=O)/C(=C(/O)c2ccc(S(=O)(=O)N3CCOCC3)cc2)C1c1ccc(OC)cc1 (stereo not given),40µM*,-32%,-12%,2%,35%
CCN(CC(=O)N1CCCCCC1)S(=O)(=O)c1ccc(Cl)cc1,13%[59 µM],-14%,-6%,4%,37%
CCN(CC)C(=O)C1CCCN(Cc2sccc2C)C1 (stereo not given),32µM*,28µM*,8%,3.5µM*,?
Cc1cc(S(=O)(=O)NCCN2CCOCC2)ccc1Cl,4%,-2%,4%,-22%,21%
COc1ccc(NC(=O)COc2ccc3c(C)cc(=O)oc3c2)cc1S(=O)(=O)N1CCCCC1,11µM*,8%,0%,-17%,22%
N#CCCN(C(=O)COC(=O)COc1ccc(Cl)cc1)c1ccccc1,3%,-1%,5%,-4%,27%
CN(N)c1ccc2c(C(F)(F)F)cc(C(F)(F)F)nc2n1,35%,?,-20%,?,-15%
O=C(CSc1nnc(COc2cccc3cccnc23)o1)N1CCc2ccccc21,-48%,-26%,3%,-10%,21%
CCOc1ccc(NC(=O)CN(C)C(=O)c2cc([N+](=O)[O-])ccc2N2CCCCC2)cc1OCC,2.2µM*,-12%,4%,-34%,-23%
Cc1csc(CN(C)C(=O)CC2C(=O)NCCN2Cc2ccc(F)cc2Cl)n1 (stereo not given),22µM*,-17%,0%,-3%,41%
Cc1ccc(Nc2nc(COC(=O)COc3ccc(C=O)cc3)cs2)cc1,-13%[59 µM],-37%,7%,?,-1%
CCCCOC(=O)Nc1ccc(S(=O)(=O)Nc2nccs2)cc1,-40%,-6%,3%,-7%,22%
O=C(O)c1ccc(-c2ccc(/C=c3/sc4nc5ccccc5n4c3=O)o2)cc1Cl,5µM*,40µM*,10µM*,20µM*,18µM*
c1cncc(-c2nc(NCCCn3ccnc3)c3ccccc3n2)c1,-25%,10µM*,-1%,20µM*,21%
SMILES,G9a inh,BAZ2B inh,GLS inhibitor,JMJD2A Tudor inh,HP1b binding inh
COc1ccc(NS(=O)(=O)c2cc3c(cc2C)N(C)CCO3)cc1,11%,50µM*,25%,?,-12%
O=C(Nc1ccc(F)cc1F)c1ccc2ncsc2c1,15%[59 µM],-1%,-1%,4%,33%
COc1ccc(S(=O)(=O)N2CCOC2CNC(=O)C(=O)NCCCn2ccnc2)cc1OC (stereo not given),14%,22µM*,-1%,-21%,63%
Cc1ccc(OCC(=O)N2CCCCCC2)c(C)c1,5%[59 µM],6%,0%,-16%,12%
O=C(NCc1ccc2c(c1)OCO2)c1cc2c(s1)CSC2,35µM*,-34%,19%,-28%,-2%
Cc1ccc(C)c(NS(=O)(=O)c2cc(C(=O)NCc3ccccn3)ccc2C)c1,37%,?,-4%,-17%,28%
CCOC(=O)CNC(=O)c1cccnc1,nt,?,-10%,14%[11.4 µM],32%
CC(=O)N1CCn2c3c(c4cc(C)ccc42)CCCC31 (stereo not given),-10%[12.7 µM],35µM*,16%,-33%,-19%
CN(C)C(CNc1ncnc2ccccc12)c1c(F)cccc1Cl (stereo not given),-7%,1%,-4%,-16%,-16%
CCC1(c2ccccc2)NC(=O)N(CC(=O)NCc2ccc(F)cc2)C1=O (stereo not given),24%,2%,-9%,-10%,-1%
CSc1ccccc1C(=O)NC1CCSc2ccccc21 (stereo not given),40µM*,-9%,0%,-26%,5%
Cc1nc2nc(SCC(N)=O)[nH]c2cc1Br,?,58%,-2%,-2%,47%
C/C(=N\NC(=S)NCCc1ccccc1)c1ccc(Cl)cc1,15%[59 µM],?,5%,?,-8%
Cc1cc(C)n(CC(O)Cn2c3ccccc3c3ccccc32)c(=O)n1 (stereo not given),3%,3%,0%,-21%,4%
N#Cc1nc(-c2ccc(F)cc2)oc1NCc1cccc2c1OCO2,-44%,-22%,2%,-12%,56%
NC(=O)C1CCN(C(=O)CN2CCN(c3cccc(C(F)(F)F)c3)CC2)CC1,-25%,2%,22%,89µM*,-4%
CCc1ccc(C2C(C#N)=C(N)Oc3cc(N)ccc32)cc1 (stereo not given),?,?,-2%,-19%,44%
CCCC(=O)N(c1ccc2oc(=O)sc2c1)S(=O)(=O)c1cccs1,40µM*,-6%,11%,-13%,38%
CC1C(=O)OC2C1CCC1(C)CCC(=O)C(C)C21 (stereo not given),22µM*,13%,-3%,50µM*,51%
COc1ccc(C(=O)NC(=S)Nc2ccc(N3CCCC3)cc2)cc1,?,-28%,0%,-19%,-10%
